Screens as filed in PubChem BioAssay.
HttQ103 aggreg: reduces HttQ103-GFP aggregates in PC12 cells; PC12 HttQ103-GFP aggregates, Acumen cytometry, 40 h; Potency, µM (doses to about 46.1 µM), for inactives: at the highest dose activity change, negative = inhibition, actives largely listed as inhibitors; actives 1.1% (n = 220,000); AID 1688; note: % is set by controls: 0 for no effect and ±100 for the full control effect; nearly all actives have a fitted effect of over 60% in size
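PC12/HTTQ103-GFP, ecdysone-inducible; teb 100 nM; cpd qHTS titration; GFP aggregates read on laser cytometer, Ex 488/Em 500-530 nm.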
ATXN2 expr inh: reduces ATXN2 reporter expression in HEK-293 cells; HEK-293 ATXN2-luciferase reporter, luminescence, 24 h; Potency, µM (titrated, usually from 57 µM), for inactives: top-dose activity change, negative = inhibition, most hits filed as inhibitors; actives 0.72% (n = 360,000); note: % is set by controls: 0 for no effect and ±100 for the full control effect; nearly all actives have a fitted effect of over 55% in size
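qHTS (up to 57 uM final) was run with 24 h compound exposure of reporter cells at 37 °C. Each well was multiplexed: SteadyGlo luminescence measured ATXN2-luciferase expression after a fluorogenic Gly-Phe-AFC viability readout (25 uM final).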
HepG2 tox-1: counter-screen for TGF-b inhibitors: cytotoxicity in HepG2 cells | actives 0.76% (n = 410,000) | AID 588856 | HepG2 CAGA-GFP viability, ATP luminescence, 18 h | Potency, µM (series often up to 46.1 µM), for inactives: at the highest dose activity change, negative = cytotoxicity, hits mostly cytotoxic
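HepG2 CAGA-GFP cells (1000/well, DMEM with 1% FBS) received compound, then TGF-beta at 500 pg/mL final, and were incubated 18 hours at 37 degrees C. Viability was read by CellTiter-Glo luminescence. Media-only wells were set as complete cell-killing and DMSO as no toxicity.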
TGFb SMAD3 inh: TGF-b pathway inhibition; actives 1.2% (n = 410,000); Potency, µM (highest dose often 46.1 µM), inactives show top-dose activity, negative = inhibition, hits mostly inhibitors; HepG2 CAGA-GFP TGF-b/SMAD3 reporter, GFP fluorescence, 18 h; TGF-beta stimulated, 500 pg/mL final; note: % is set by controls: 0 for no effect and ±100 for the full control effect; nearly all actives have a fitted effect of over 65% in size
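First, reporter cells (HEPG2 CAGA-GFP) rested 2 h at 37 degrees C. Next, compounds were pinned in and TGF-beta added to 500 pg/mL final. After 18 h, GFP was imaged per cell and summed per well.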
S2 tox: reduces viability in counter-screen for ATXN expression inhibitors; S2 cells (HEK-293 line with an ATXN2-luciferase reporter) viability, CellTiter-Fluor protease fluorescence, 24 h; actives 0.49% (n = 400,000); Potency, µM (titrated, usually from 56.7 µM), hits mostly cytotoxic; AID 651635; note: nearly all actives have a fitted effect of over 40% in size
HTT ATP protect: cytoprotection in Huntington HTT-Q103 PC12 cell model | PC12 HTT-Q103 induced, cytoprotection, ATP luminescence, 40 h | Potency, µM (titrated, usually from 56.4 µM), for inactives: cytoprotection (ATP increase), actives largely listed as activators | actives 0.14% (n = 230,000) | AID 1471; note: % of control where 0% means no effect; nearly all actives have a fitted effect of over 45% in size
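Quantitative HTS on tebufenozide-induced (100 nM) PC12 cells expressing HTTQ103 exon 1–GFP; compounds tested as a concentration series; survival measured via cellular ATP.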
TGFb CAGA inh: confirmation of TGF-b signaling inhibitors in HepG2 reporter cells; AID 720534; shares compounds with TGFb SMAD3 inh; Potency, µM (doses to about 46.1 µM), for the others: at the top dose activity, negative = inhibition, usual class: inhibitors; actives 63% (n = 1,600); HepG2 CAGA-GFP TGF-b reporter, GFP fluorescence, 18 h; cells stimulated with TGF-beta, 500 pg/mL; note: % is set by controls: 0 for no effect and ±100 for the full control effect; nearly all actives have a fitted effect of over 65% in size
HepG2 tox-2: counter-screen for TGF-b inhibitors: cytotoxicity in HepG2 cells | shares compounds with TGFb SMAD3 inh | HepG2 CAGA-GFP viability, ATP luminescence, 18 h; cells stimulated with TGF-beta, 500 pg/mL | Potency, µM (titrated, usually from 46.1 µM), without a hit: top-dose activity, negative = cytotoxicity, usual class: inhibitors | actives 27% (n = 1,600); note: % is set by controls: 0 for no effect and ±100 for the full control effect; nearly all actives have a fitted effect of over 70% in size
CCL64 TGFb inh: orthogonal confirmation of TGF-b inhibitors in CCL64 cells | AID 720536 | shares compounds with TGFb SMAD3 inh | Potency, µM (doses to about 46.1 µM), without a hit: at the highest dose activity, negative = inhibition, most hits filed as inhibitors | actives 41% (n = 1,600) | CCL64 CAGA-GFP reporter, TGF-b stimulated, GFP fluorescence, 18 h; note: nearly all actives have a fitted effect of over 65% in size
COP TGFb inh: validation of TGF-b inhibitors in HepG2 COP promoter reporter | shares compounds with TGFb SMAD3 inh | HepG2 COP-GFP TGF-b reporter, GFP fluorescence, 18 h; cells stimulated by added recombinant TGF-beta | Potency, µM (highest dose often 46.1 µM), inactives show at the top dose activity, negative = inhibition, actives largely listed as inhibitors | actives 3% (n = 1,600); note: nearly all actives have a fitted effect of over 70% in size
Numbers without * were called inactive; [ ] = dose if it differs, or a comment. Most compounds without a hit are left out; they make up all but 2.8% or so of the library. Calls come from the whole dose curve; as a rule, active = well fitted curve in the direction sought with a large enough effect; inconclusive = small, poorly fitted or top-dose-only effect, or another doubt; inactive = no such curve, though single readings can be large; an effect the other way counts as inactive or inconclusive. Potency is the fitted concentration of half-maximal effect.

How did O=[N+]([O-])c1cccc2nc3ccccc3c(NCCCn3ccnc3[N+](=O)[O-])c12 do in these assays?
ATXN2 expr inh: 0.27µM*; HepG2 tox-1: -5%; TGFb SMAD3 inh: 0.11µM*; S2 tox: inconclusive; TGFb CAGA inh: 0.1µM*; HepG2 tox-2: 0.21µM*; CCL64 TGFb inh: 0.16µM*; COP TGFb inh: 24%

How did COC(=O)c1ccccc1COc1cccn2c(N(C)CC3CC3)c(C)nc12 do in these assays?
ATXN2 expr inh: -24%; HepG2 tox-1: -12%; TGFb SMAD3 inh: -1%; S2 tox: inconclusive

Results for COC1CCCN(Cc2cn(C)nc2-c2ccc(Oc3ccccc3)cc2)C1 (stereo unspecified) ?
HttQ103 aggreg: 3%; ATXN2 expr inh: -11%; HepG2 tox-1: -18%; TGFb SMAD3 inh: -3%; S2 tox: inactive; HTT ATP protect: -8%

What do the screens show for `Cc1ccc(-c2c(C(=O)NCc3ccc(F)cc3)oc(=O)c3ccccc23)cc1`?
HttQ103 aggreg: -1%; ATXN2 expr inh: 1%; HepG2 tox-1: -35%; TGFb SMAD3 inh: inconclusive; S2 tox: inactive; HTT ATP protect: inconclusive; TGFb CAGA inh: inconclusive; HepG2 tox-2: -21%; CCL64 TGFb inh: -20%; COP TGFb inh: -2%

Results for CC(C)C[C@H]1CN=C(Nc2ccccc2)N1CCc1ccc(F)cc1 ?
ATXN2 expr inh: -14%; HepG2 tox-1: -33%; TGFb SMAD3 inh: 8.9µM*; S2 tox: inactive; TGFb CAGA inh: 7.3µM*; HepG2 tox-2: inconclusive; CCL64 TGFb inh: 18µM*; COP TGFb inh: 60%

Results for O=C(NCC(c1ccco1)N1CCc2ccccc21)C(=O)Nc1ccc(F)cc1F (stereo unspecified) ?
ATXN2 expr inh: -14%; HepG2 tox-1: 9%; TGFb SMAD3 inh: inconclusive; S2 tox: inconclusive; TGFb CAGA inh: 13µM*; HepG2 tox-2: 0%; CCL64 TGFb inh: 12µM*; COP TGFb inh: -2%

How did O=C(O)c1ccc(N/N=C/c2cn(Cc3ccc(F)cc3)c3ccccc23)cc1 do in these assays?
HttQ103 aggreg: 0%[9.22 µM]; ATXN2 expr inh: 66%; HepG2 tox-1: -74%; TGFb SMAD3 inh: inconclusive; S2 tox: inactive; HTT ATP protect: -15%[10 µM]

What do the screens show for `OCC1OC(/C=C\c2ccccc2)C=CC1Oc1ccc2c(c1)OCO2` (stereo unspecified)?
HTT ATP protect: 11%[10 µM]

Results for CC(=O)c1ccc(-c2c(C3C4C=CCCC4(C)C(=O)N3Cc3ccccc3)ccc3ccccc23)cc1 (stereo unspecified) ?
HepG2 tox-1: -20%; TGFb SMAD3 inh: inconclusive

What do the screens show for `Cn1nnnc1SC(C(=O)Nc1cccc(C(F)(F)F)c1)c1ccccc1` (stereo unspecified)?
HttQ103 aggreg: -20%; ATXN2 expr inh: -13%; HepG2 tox-1: -4%; TGFb SMAD3 inh: 11µM*; S2 tox: inactive; HTT ATP protect: 30%[10 µM]; TGFb CAGA inh: inconclusive; HepG2 tox-2: -21%; CCL64 TGFb inh: inconclusive; COP TGFb inh: 4%

Results for COc1ccc2[nH]c3c(c2c1)CCN1C(=O)C(CC(=O)NCC24CC5CC(CC(C5)C2)C4)C[C@H](C(=O)N2CCOCC2)[C@@]31CCC1CCCC1 (stereo partly specified) ?
ATXN2 expr inh: 8%; HepG2 tox-1: 12%; TGFb SMAD3 inh: 11µM*; S2 tox: inactive; TGFb CAGA inh: 4.6µM*; HepG2 tox-2: -22%; CCL64 TGFb inh: 5.8µM*; COP TGFb inh: 19%

How did Cc1cccc(N2CCN(C(=O)c3ccc(S(=O)(=O)N(C)c4ccccc4)cc3)CC2)c1C do in these assays?
ATXN2 expr inh: -20%; HepG2 tox-1: -2%; TGFb SMAD3 inh: 5.6µM*; S2 tox: inactive; TGFb CAGA inh: 9.2µM*; HepG2 tox-2: -21%; CCL64 TGFb inh: inconclusive; COP TGFb inh: 20%

How did CCc1ccc(OCC(=O)Nc2ccc(-c3cc4ccccc4oc3=O)c(OC)c2)cc1 do in these assays?
HttQ103 aggreg: 15%; ATXN2 expr inh: -18%; HepG2 tox-1: -5%; TGFb SMAD3 inh: inconclusive; S2 tox: inconclusive; HTT ATP protect: 14%[10 µM]; TGFb CAGA inh: inconclusive; HepG2 tox-2: -13%; CCL64 TGFb inh: 9%; COP TGFb inh: 12%

How did O=C1NC(Cc2ccc(O)cc2)c2nc3ccc(Cl)cc3c(=O)n2-c2cc3ccccc3cc21 (stereo unspecified) do in these assays?
ATXN2 expr inh: inconclusive; HepG2 tox-1: 13%; TGFb SMAD3 inh: 7.9µM*; S2 tox: inconclusive; TGFb CAGA inh: 8.2µM*; HepG2 tox-2: inconclusive; CCL64 TGFb inh: 5.8µM*; COP TGFb inh: 45%

Results for CC(C)C[C@H]1CN([C@@H](Cc2ccccc2)CN2CCCC2CN2C(=S)NC[C@@H]2Cc2ccccc2)C(=S)N1CC1CCCCC1 (stereo partly specified) ?
ATXN2 expr inh: 0%; S2 tox: inconclusive

What do the screens show for `O=C(O)CCC(=O)Nc1nnc(C(F)(F)F)s1`?
HttQ103 aggreg: -16%; ATXN2 expr inh: 1%; HepG2 tox-1: 7%; TGFb SMAD3 inh: 9%; S2 tox: inactive; HTT ATP protect: -5%

What do the screens show for `CC(NC1=CC(=O)c2cccnc2C1=O)C(O)c1ccccc1` (stereo unspecified)?
ATXN2 expr inh: inconclusive; HepG2 tox-1: 5µM*; TGFb SMAD3 inh: 5µM*; S2 tox: inconclusive; TGFb CAGA inh: 5.8µM*; HepG2 tox-2: 5.2µM*; CCL64 TGFb inh: inconclusive; COP TGFb inh: 13µM*

How did Oc1c(C(c2ccccc2Cl)N2CCCC2)ccc2cccnc12 (stereo unspecified) do in these assays?
HttQ103 aggreg: inconclusive; HepG2 tox-1: -64%; TGFb SMAD3 inh: 0.45µM*; S2 tox: inactive; HTT ATP protect: -80%[10 µM]; TGFb CAGA inh: inconclusive; HepG2 tox-2: inconclusive; CCL64 TGFb inh: inconclusive; COP TGFb inh: -20%

How did Cc1ccc(C(=O)Nc2cccc(C(F)(F)F)c2)cc1Nc1cncnc1 do in these assays?
ATXN2 expr inh: inconclusive; HepG2 tox-1: -34%; TGFb SMAD3 inh: inconclusive; S2 tox: inconclusive

Results for CCn1c2ccccc2c2cc(NC(=O)c3cc(OC)c(OC)c(OC)c3)ccc21 ?
HttQ103 aggreg: inconclusive; ATXN2 expr inh: -3%; HepG2 tox-1: 11%; TGFb SMAD3 inh: 0.79µM*; S2 tox: inconclusive; HTT ATP protect: -89%; TGFb CAGA inh: 0.37µM*; HepG2 tox-2: -29%; CCL64 TGFb inh: 1.3µM*; COP TGFb inh: 16%
